Inconclusive results are not listed. The source made the active and inactive calls.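 How the source made its calls: active means potency, the concentration giving half inhibition in the gel assay, of 75 µM or lower; inconclusive means potency above 75 µM yet under 100 µM; inactive means potency of 100 µM or weaker, or none.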
biological target: Ubiquitin carboxyl-terminal hydrolase 1 (Homo sapiens) + WD repeat-containing protein 48 (Homo sapiens) (UniProt O94782+Q8TAF3); experiment: Inhibitors of USP1/UAF1: Hit Validation in USP1 Diubiquiting Gel Assay; conditions: USP1/UAF1 K63 diubiquitin cleavage, SDS-PAGE gel
Source text: Deubiquitinating enzymes (DUBs) are a class of enzymes that can cleave isopeptide bond formed between the C-terminal carboxylate of ubiquitin and a lysine side-chain amino group on the target protein. Among them, ubiquitin specific proteases (USPs) constitute the largest DUB family. Human USPs are emerging as promising targets for pharmacological intervention because of their connection to a number of human diseases, including prostate, colon and breast cancer (1, 2), pediatric acute lymphoblastic leukemia (3), and familial cylindromatosis (4). The advantage of inhibiting USPs lies in the potential specificity of therapeutic intervention that can lead to better efficacy and reduce nonspecific side effects. In a collaboration between the University of Delaware and the NIH Chemical Genomics Center, a high-throughput screen assay was developed to screen for USP1/UAF1 inhibitors. This miniaturized assay has a fluorescent read-out and is used to screen the NIH Molecular Libraries Small Molecule Repository (MLSMR) in order to identify a small molecule that inhibits USP1. Follow-up assays have also been developed to further test the hits from the primary screen. This assay validates the hits identified from the primary screen using a USP1 diubiquiting gel assay. NIH Chemical Genomics Center [NCGC] NIH Molecular Libraries Probe Centers Network [MLPCN] MLPCN Grant: DA030552 Assay Submitter (PI): Zhihao Zhuang, University of Delaware 1. Priolo, C., et al. (2006) The isopeptidase USP2a protects human prostate cancer from apoptosis. Cancer Res 66, 8625-8632 2. Popov, N., et al. (2007) The ubiquitin-specific protease USP28 is required for MYC stability. Nat Cell Biol 9, 765-774 3. De Pitta, C., et al. (2005) A leukemia-enriched cDNA microarray platform identifies new transcripts with relevance to the biology of pediatric acute lymphoblastic leukemia. Haematologica 90, 890-898 4. Kovalenko, A., et al. (2003) The tumour suppressor CYLD negatively regulates NF-kappaB signalling by deubiquitination. Nature 424, 801-805
The inhibition assay contains 100 nM for USP1/UAF1, 2 microM K63 linked diubiquitin, and inhibitors at varied concentrations (0.08 microM - 114 microM). The reaction was allowed for 1 hour at 37 degrees C, and quenched by the addition of Laemmli sample buffer. The reaction product was separated on a 20% denaturing SDS-PAGE gel and stained with Coomassie Blue. The intensity of the individual diubiquitin and monoubiquitin band was quantified using Quantity One 4.3.1 (Biorad, Hercules, CA). The percentage of the conversion was determined and used to calculate the reaction rate. The rate was plotted against inhibitor concentrations and fitted to determine the IC50 values using GraphPad Prism (GraphPad Software, Inc. La Jolla, CA).

Sequence of Ubiquitin carboxyl-terminal hydrolase 1 (Homo sapiens) + WD repeat-containing protein 48 (Homo sapiens) (O94782 whole entry, looked up): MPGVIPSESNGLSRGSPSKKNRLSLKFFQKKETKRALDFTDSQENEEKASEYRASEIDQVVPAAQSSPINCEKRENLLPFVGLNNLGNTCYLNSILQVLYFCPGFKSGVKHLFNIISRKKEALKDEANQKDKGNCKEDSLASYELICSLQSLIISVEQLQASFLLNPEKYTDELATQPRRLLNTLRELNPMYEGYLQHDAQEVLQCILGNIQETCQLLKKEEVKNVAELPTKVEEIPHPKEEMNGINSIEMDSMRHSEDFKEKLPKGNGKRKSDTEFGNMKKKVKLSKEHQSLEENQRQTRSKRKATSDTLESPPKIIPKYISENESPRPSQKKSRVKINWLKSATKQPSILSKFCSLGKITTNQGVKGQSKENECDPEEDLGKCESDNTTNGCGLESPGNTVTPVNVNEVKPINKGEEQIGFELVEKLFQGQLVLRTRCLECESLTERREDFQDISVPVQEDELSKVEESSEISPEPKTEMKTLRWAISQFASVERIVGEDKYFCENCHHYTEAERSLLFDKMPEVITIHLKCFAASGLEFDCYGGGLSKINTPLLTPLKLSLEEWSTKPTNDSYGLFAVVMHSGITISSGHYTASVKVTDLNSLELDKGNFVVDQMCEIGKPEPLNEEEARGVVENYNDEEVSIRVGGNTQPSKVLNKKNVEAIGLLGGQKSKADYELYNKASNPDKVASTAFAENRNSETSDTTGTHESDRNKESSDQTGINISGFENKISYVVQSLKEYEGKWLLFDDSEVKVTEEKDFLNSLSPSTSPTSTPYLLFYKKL
Sequence of Ubiquitin carboxyl-terminal hydrolase 1 (Homo sapiens) + WD repeat-containing protein 48 (Homo sapiens) (Q8TAF3 whole entry, looked up): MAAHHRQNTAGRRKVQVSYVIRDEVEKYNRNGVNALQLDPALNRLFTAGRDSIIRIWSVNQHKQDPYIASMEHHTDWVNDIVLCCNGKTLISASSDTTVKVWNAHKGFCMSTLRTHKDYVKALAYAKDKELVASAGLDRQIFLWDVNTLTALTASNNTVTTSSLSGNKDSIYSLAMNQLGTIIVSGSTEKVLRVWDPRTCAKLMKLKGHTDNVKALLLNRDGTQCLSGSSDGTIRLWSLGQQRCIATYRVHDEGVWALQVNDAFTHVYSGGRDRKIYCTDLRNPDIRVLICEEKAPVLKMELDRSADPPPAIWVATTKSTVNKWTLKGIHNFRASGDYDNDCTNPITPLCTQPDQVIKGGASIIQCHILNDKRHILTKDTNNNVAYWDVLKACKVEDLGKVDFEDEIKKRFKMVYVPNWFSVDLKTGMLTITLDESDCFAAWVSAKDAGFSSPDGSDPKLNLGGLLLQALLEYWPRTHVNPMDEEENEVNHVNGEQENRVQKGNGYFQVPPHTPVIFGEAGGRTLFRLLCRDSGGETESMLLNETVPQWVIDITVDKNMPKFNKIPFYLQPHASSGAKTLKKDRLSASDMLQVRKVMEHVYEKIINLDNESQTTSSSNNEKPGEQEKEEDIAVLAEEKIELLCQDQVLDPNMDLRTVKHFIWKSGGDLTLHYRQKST

SMILES	outcome	Potency
FC(F)(F)c1ccccc1-c1nc(NCc2cccnc2)c2ccccc2n1	inactive	
COc1ccccc1-c1nc(NCc2cccs2)c2ccccc2n1		21.3 µM (active)
Cc1ccccc1-c1nc(NCc2cccnc2)c2ccccc2n1	inactive	
COc1ccc(CNc2ccnc(-c3ccccc3C(F)(F)F)n2)c(OC)c1		4.5 µM (active)
Clc1ccccc1-c1nccc(NCc2ccccc2)n1		20 µM (active)
COc1ccccc1-c1nc(NCc2ccccc2)c2ccccc2n1		6.4 µM (active)
COc1ccccc1CNc1nc(-c2ccc(N(C)C)cc2)nc2ccccc12		10 µM (active)
Cc1noc(C)c1-c1nc(NCc2cccs2)c2ccccc2n1		5 µM (active)
FC(F)(F)c1ccccc1-c1nc(NCc2cccs2)c2ccccc2n1		3.3 µM (active)
Cc1cccc(CNc2ccnc(-c3ccccc3Cl)n2)c1	inactive	
c1ccc2c(Nc3ccncc3)nc(-c3ccc4c(c3)OCO4)nc2c1		28.6 µM (active)
COc1ccc(CNc2nc(-c3ccccc3OC)nc3ccccc23)c(OC)c1		14.5 µM (active)
COc1ccccc1-c1cc(NCc2ccccc2)ncn1		10.9 µM (active)
Fc1ccc(Nc2nc(-c3cccnc3)nc3ccccc23)cc1	inactive	
COc1cccc(-c2nccc(NCc3cccc(C)c3)n2)c1		13 µM (active)
FC(F)(F)c1ccccc1-c1nccc(NCc2cccs2)n1	inactive	
N#Cc1cccc(-c2ccc3ncnc(NCc4ccccc4)c3c2)c1		26.6 µM (active)
COc1ccccc1-c1nccc(NCc2cccc(C)c2)n1		18.8 µM (active)
Cc1cccc(CNc2ccnc(-c3ccccc3C(F)(F)F)n2)c1		3 µM (active)
FC(F)(F)c1ccccc1-c1nccc(NCc2ccccc2)n1		9.6 µM (active)
Cc1cccc(CNc2cc(-c3ccccc3C)ncn2)c1		26.3 µM (active)
COc1ccccc1-c1nccc(NCc2ccccc2)n1		16.9 µM (active)
COc1ccccc1CNc1ccnc(-c2ccccc2C(F)(F)F)n1		4.2 µM (active)
Cc1ccccc1-c1nc(NCc2cccs2)c2ccccc2n1		6 µM (active)

Reference: PubChem BioAssay AID624346 (National Center for Advancing Translational Sciences (NCATS), 2012)
